Inconclusive results are not listed. Entries that show only a call come without a potency. Calls of active or inactive are those of the source. The call rests on the fitted dose curve.
assay: p53 small molecule agonists, cell-based qHTS assay: qHTS cell viability counter screen (AID 1963581); details: p53RE-bla HCT-116 viability, ATP luminescence, 16 h; series mostly up to 66 µM; further: nearly all actives have a fitted effect of over 45% in size
Description: National Center for Advancing Translational Sciences [NCATS]
Division of Preclinical Innovation [DPI]
U.S. Environmental Protection Agency [EPA]
National Institutes of Environmental Health Sciences [NIEHS]
National Toxicology Program [NTP]
U.S. Food and Drug Administration [FDA]
p53, a tumor suppressor protein, is activated following cellular insult, including DNA damage and other cellular stresses. The activation of p53 regulates cell fate by inducing DNA repair, cell cycle arrest, apoptosis, or cellular senescence. The activation of p53, therefore, is a good indicator of DNA damage and other cellular stresses. The CellSensor p53RE-bla HCT-116 cell line (Invitrogen) contains a stably integrated beta-lactamase reporter gene under control of the p53 response elements. The activation of the reporter gene under culture conditions can be detected by fluorescence intensity. This cell line was used to screen the Tox21 compound library in a 1536-well plate format and to identify agonists that activate the p53 signaling pathway. The cytotoxicity of the Tox21 compound library against the p53 RE-bla HCT-116 cell line was tested in parallel by measuring the intra cellular ATP content in the same wells.
Tox21 Assay Protocol Summary:
The p53RE-bla cells were dispensed at 4,000 cells/5 ul/well in 1536-well black wall/clear bottom plates using a Multidrop dispenser. After the assay plates were incubated at a 37 C/5% CO2 incubator for 5 hours, 23 nL of compounds dissolved in DMSO, positive controls or DMSO only was transferred to the assay plate by a pin tool. The plates were incubated at 37 C for 16 hours. After 1 uL of LiveBLAzerTM B/G FRET substrate was added using a Flying Reagent Dispenser, the plates were incubated at room temperature for 2 hours, and fluorescence intensity was measured by an Envision plate reader. For cell viability readout that measures cytotoxicity, 4 ul/well of CellTiter-Glo reagent was added into the assay plates using a Flying Reagent Dispenser. After 30 min incubation at room temperature, the luminescence intensity in the plates was measured using a ViewLux plate reader.
Potency means the concentration at half of the fitted maximal effect.

SMILES | Potency
CC(C(=O)O)c1ccc(/C=C2\CCCCC2=O)cc1 (stereo not given) | inactive
COc1cc2c(cc1OC)C(=O)CC2 | inactive
Cc1ccccc1N1C(=O)c2cc(S(N)(=O)=O)c(Cl)cc2NC1C (stereo not given) | inactive
CCCCC(CC)(CO)CO | inactive
Cc1cccc(Nc2ccncc2S(=O)(=O)NC(=O)NC(C)C)c1 | inactive
C=CC(C)(O)CCCC(C)CCCC(C)CCCC(C)C (stereo not given) | inactive
CC(Cl)C(Cl)Cl (stereo not given) | inactive
C[C@@H]1[C@H](O)[C@@H](C)/C=C/C=C\C=C\C=C\C=C\C=C\C=C\[C@H](O[C@@H]2O[C@H](C)[C@@H](O)[C@H](N)[C@@H]2O)C[C@@H]2O[C@](O)(C[C@@H](O)C[C@@H](O)[C@H](O)CC[C@@H](O)C[C@@H](O)CC(=O)O[C@H]1C)C[C@H](O)[C@H]2C(=O)O (stereo in doubt) | inactive
O=C1C(CCS(=O)c2ccccc2)C(=O)N(c2ccccc2)N1c1ccccc1 (stereo not given) | inactive
NC(=O)NC(=O)Cc1ccccc1 | inactive
CC(=O)Oc1ccc(C2(c3ccc(OC(C)=O)cc3)C(=O)Nc3ccccc32)cc1 | inactive
CC(C)(C)C1(CCc2ccc(Cl)cc2)CO1 (stereo not given) | inactive
COc1cc2nc(N3CCN(C(=O)C4CCCO4)CC3)nc(N)c2cc1OC (stereo not given) | inactive
CCN1CCC[C@H]1CNC(=O)c1cc(S(N)(=O)=O)ccc1OC | inactive
CC(=O)OCC(=O)[C@@]1(O)CCC2C3CCC4=CC(=O)CC[C@]4(C)C3[C@@H](O)C[C@@]21C (stereo not given in full) | inactive
CCN(C(=O)c1cc(C)cc(OC[C@H](C)Nc2ccncc2)c1)C(C)C | inactive
CCCCCCCCCC[N+](C)(C)[O-] | inactive
CCCC(=O)OC(=O)CCC | inactive
CCCCC/C=C/CC(=O)OC | inactive
CO[C@@]1(NC(=O)CSCC#N)C(=O)N2C(C(=O)O)=C(CSc3nnnn3C)CS[C@@H]21 | inactive

SMILES | Potency
CCN(CC)CCOC(=O)C1(c2ccccc2)CCCC1 | inactive
O=C1OC(OC(=O)c2cccnc2Nc2cccc(C(F)(F)F)c2)c2ccccc21 (stereo not given) | inactive
CC(C)Cc1ccc(C(C)C(=O)OCc2ccccn2)cc1 (stereo not given) | inactive
CCN(CC)CCOCCOC(=O)C1(c2ccccc2)CCCC1 | inactive
CC(C)c1ccc2oc3nc(N)c(C(=O)O)cc3c(=O)c2c1 | inactive
CCCCC1CCCCC(=O)O1 (stereo not given) | inactive
COc1ccccc1Oc1c(NS(=O)(=O)c2ccc(C(C)(C)C)cc2)nc(-c2ncccn2)nc1OCCO | inactive
CCOCCOCCOC(C)=O | inactive
CCCC(c1cc(C(C)(C)C)c(O)cc1C)c1cc(C(C)(C)C)c(O)cc1C | 5.83 µM (active)
OC1(c2ccc(Cl)c(C(F)(F)F)c2)CCN(CCCC(c2ccc(F)cc2)c2ccc(F)cc2)CC1 | 11.2 µM (active)
CC(C)C[P+](C)(CC(C)C)CC(C)C | inactive
CCCC(=O)OCOC(=O)C1=C(C)NC(C)=C(C(=O)OC)C1c1cccc(Cl)c1Cl (stereo not given) | inactive
COC(C)(C)CCCC(C)CC=O (stereo not given) | inactive
CCCCN1CCCC1C(=O)Nc1c(C)cc(C)cc1C (stereo not given) | inactive
Cc1cccc(C)c1C | inactive
O=C(O)c1cccc(N(Cc2cccnc2)c2ccc(OC(F)F)c(OC(F)F)c2)c1 | inactive
COc1cccc(O)c1O | inactive
CCCCCCCCCCCC(=O)Cl | inactive
O=C1OCCN1/N=C/c1ccc([N+](=O)[O-])o1 | inactive
COc1ccc(CN2CCN(C(c3ccc(F)cc3)c3ccc(F)cc3)CC2)c(OC)c1OC | 15.8 µM (active)
